Source: PubChem BioAssay (Johns Hopkins Ion Channel Center)
The list is not random: actives were taken first. Their share in the collection is about 1.6%.
KCNQ2 inh = rat KCNQ2 potassium channel inhibitors, primary screen, cell-based, CHO-K1, FluxOR thallium flux, B-score. B-score at 10 µM. 20 min; hits give low values. hit rate 1.1% among 310,000;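 active means fluorescence ratio B-score at most minus 3 library SDs, with starting brightness B-score within 2 library SDs, cut at about -5.5 in these data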
KCNQ2 enhance = potentiators of rat KCNQ2 potassium channel | hit rate 0.54% among 310,000 | CHO-K1 KCNQ2, FluxOR thallium flux fluorescence; hits give high values | Potassium voltage-gated channel subfamily KQT member 2 (Rattus norvegicus), O88943 | B-score at 10 µM;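 active means fluorescence ratio B-score at least 3 SD of library B-scores, with initial fluorescence B-score within 3 of them, cut at about 5.3 in these data; same plate scores as AID 2156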;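 further: B-score of peak minus minimum over baseline fluorescence ratio after K+ and Tl+ stimulus; positive B-score means potentiation of KCNQ2 with more thallium influx and brighter signal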
Large screens that a line does not name were inactive.

CC12CCC(C(=O)NCc3ccccn3)(OC1=O)C2(C)C (centres undefined)	none (no result: KCNQ2 enhance)
COc1ccc(-c2cc(C(=O)N3CCN(C(c4ccccc4)c4ccccc4)CC3)no2)cc1	none (no result: KCNQ2 enhance)
Cc1nc(-c2ccc(NS(=O)(=O)c3ccccc3)cc2)cs1	none (no result: KCNQ2 enhance)
Cc1ccc(NC(=O)c2ccc(OC(=O)c3ccco3)cc2)cc1	none (no result: KCNQ2 enhance)
Cc1ccsc1/C=C1/SC(N2CCOCC2)=NC1=O	none
NS(=O)(=O)c1ccc(N=Nc2ccc(O)c3ncccc23)cc1	none
O=[N+]([O-])c1ccc(NCc2ccc(Cl)cc2)nc1	none
COCCn1c(SCC(=O)N2CCCc3ccccc32)nc2ccccc2c1=O	KCNQ2 inh -6.7
CCN(CC)CCNC(=O)c1ccccn1	none
CC(c1nnnn1C(C)(C)C)N(Cc1cccnc1)Cc1ccccc1Cl (centres undefined)	none (no result: KCNQ2 enhance)
Cc1[nH]c(=O)[nH]c(=O)c1S(=O)(=O)N1CCC(C(=O)NC(C)c2ccccc2)CC1 (centres undefined)	none
O=C(O)c1ccc2c(c1)OCCOCCOCCOCCOCCO2	none (no result: KCNQ2 enhance)
C=CCn1c(=S)[nH]c2sc3c(c2c1=O)CCC3	none
COc1ccccc1CNC(=O)CCC(=O)N1CC(C)Sc2ccccc21 (centres undefined)	KCNQ2 inh -6.3
Cc1ccc(CNCC(O)(c2ccccc2)c2ccc(Cl)cc2)cc1 (centres undefined)	KCNQ2 inh -6.4
CC(=O)C(C(C)=O)c1c(Cl)c(O)c(O)c2c(C(=O)c3ccccc3)coc12	KCNQ2 inh -7.3
CC(=C\C(=O)O)/C(=C/c1ccc(C)o1)C(=O)O	none
Cc1ccc(C)c2nc(SCC(=O)N3CCCc4ccccc43)c(C#N)cc12	KCNQ2 inh -7.7
Cc1ccc(C)n1-c1sc2c(c1C#N)CCC(C)C2 (centres undefined)	KCNQ2 inh -7.8
CCN(c1ccccc1)S(=O)(=O)c1cc(C(=O)Nc2ccccc2Cl)ccc1F	KCNQ2 inh -6
COc1ccc(C(=O)CCC(=O)N2CCN(c3cc(C)ccc3C)CC2)cc1	none (no result: KCNQ2 enhance)
O=C(NCc1ccccc1)C1CCN(c2nc(-c3ccccc3)nc3c2CCC3)CC1	KCNQ2 inh -5.8
CCOC(=O)c1nnn(CC(=O)N2N=C(c3cc(C)ccc3C)CC2c2ccc(OC)cc2)c1C(=O)OCC (centres undefined)	KCNQ2 inh -5.8
COc1ccc(O)c(/C=C(\C#N)C(=O)Nc2ccccn2)c1	none (no result: KCNQ2 enhance)
N/C(=N\OC(=O)CCC1CCCC1)c1cccc([N+](=O)[O-])c1	KCNQ2 enhance 5.8
COc1cccc(NC(=O)CSc2nc3c(sc4ccccc43)c(=O)n2CCCN2CCCC2)c1	KCNQ2 inh -6.67
Cc1cccc(C)c1OCc1cc(C(=O)N2CCCCCCC2)no1	KCNQ2 inh -6.55
Cc1cccnc1NC(=O)Nc1ccc(Cl)cc1	none (no result: KCNQ2 enhance)
COc1ccc(OC)c(/C=N\NC(=O)CC(=O)NCCc2ccccc2)c1	none (no result: KCNQ2 enhance)
Cn1c(SCc2ccccc2Cl)nc2ccccc21	none (no result: KCNQ2 enhance)
CCOc1ccc(CN2CCCC(CO)(Cc3ccccc3F)C2)cc1 (centres undefined)	none
COCCn1c(COc2ccc(OC)cc2)nc2ccccc21	none (no result: KCNQ2 enhance)
O=C(O)COc1c(-c2ccco2)oc2ccccc2c1=O	none
Cc1cccc(CSc2nc3sc(C)c(C)c3c(=O)n2Cc2ccco2)c1	none
O=C1CSC(c2cccnc2)N1C1CCCCC1 (centres undefined)	none
COc1ccccc1NC(=O)c1cc(C)oc1C	none (no result: KCNQ2 enhance)
COc1ccc(NC(=O)c2oc3ccccc3c2NC(=O)c2ccco2)c(OC)c1	none (no result: KCNQ2 enhance)
c1ccc(-c2nc(N3CCCCC3)nc3ccccc23)cc1	none (no result: KCNQ2 enhance)
Cc1onc(-c2c(F)cccc2Cl)c1C(=O)N1CCOC12CCCCC2	none (no result: KCNQ2 enhance)
CCOc1ccc(C(CC(=O)O)NC(=O)c2ccco2)cc1OC (centres undefined)	none
COc1ccccc1C(=O)NNC(=S)NC(=O)c1cccs1	none (no result: KCNQ2 enhance)
CCn1nc(C)cc1C(=O)Sc1cccc(Cl)c1	none (no result: KCNQ2 enhance)
COc1ccc(NC(=O)CN(C)S(=O)(=O)c2ccc(C)cc2)c([N+](=O)[O-])c1	none (no result: KCNQ2 enhance)
CCOP(=O)(OCC)c1nc(-c2cccc3ccccc23)oc1N1CCCCC1	KCNQ2 inh -6.1
O=C(O)CC(C(=O)NCc1ccccc1)C1CCCO1 (centres undefined)	none
COc1ccc(-c2nc(N)n(S(=O)(=O)c3ccc(C)cc3)n2)cc1	none (no result: KCNQ2 enhance)
COC(=O)CSc1nnc(-c2ccc(NS(=O)(=O)c3ccccc3)cc2)o1	KCNQ2 inh -6.2
COC(=O)c1[nH]c2ccccc2c1NC(=O)c1ccccc1[N+](=O)[O-]	none (no result: KCNQ2 enhance)
COc1ccc(S(=O)(=O)N(CC(=O)Nc2ccccc2C(=O)N2CCOCC2)c2ccc(F)cc2)cc1	none
CCn1cc(C2=NC(c3ccccc3)CO2)c2ccccc21 (centres undefined)	KCNQ2 inh -5.7
CN(C1=C(NC(=O)c2ccc(Cl)cc2)C(=O)c2ccccc2C1=O)c1ccccc1	KCNQ2 inh -6.3
